Measured values reported in ChEMBL document CHEMBL2218924, “A broad activity screen in support of a chemogenomic map for kinase signalling research and drug discovery” (Biochem J, 2013).

What was measured:
[1] = biological target: Protein kinase C eta type (Homo sapiens) (UniProt P24723); conditions: at 1 µM
[2] = biological target: Protein kinase C eta type (Homo sapiens) (UniProt P24723); conditions: at 10 µM
[3] = biological target: T1, Protein kinase C iota type (Homo sapiens) (UniProt P41743); conditions: at 1 µM
T1 sequence (whole entry): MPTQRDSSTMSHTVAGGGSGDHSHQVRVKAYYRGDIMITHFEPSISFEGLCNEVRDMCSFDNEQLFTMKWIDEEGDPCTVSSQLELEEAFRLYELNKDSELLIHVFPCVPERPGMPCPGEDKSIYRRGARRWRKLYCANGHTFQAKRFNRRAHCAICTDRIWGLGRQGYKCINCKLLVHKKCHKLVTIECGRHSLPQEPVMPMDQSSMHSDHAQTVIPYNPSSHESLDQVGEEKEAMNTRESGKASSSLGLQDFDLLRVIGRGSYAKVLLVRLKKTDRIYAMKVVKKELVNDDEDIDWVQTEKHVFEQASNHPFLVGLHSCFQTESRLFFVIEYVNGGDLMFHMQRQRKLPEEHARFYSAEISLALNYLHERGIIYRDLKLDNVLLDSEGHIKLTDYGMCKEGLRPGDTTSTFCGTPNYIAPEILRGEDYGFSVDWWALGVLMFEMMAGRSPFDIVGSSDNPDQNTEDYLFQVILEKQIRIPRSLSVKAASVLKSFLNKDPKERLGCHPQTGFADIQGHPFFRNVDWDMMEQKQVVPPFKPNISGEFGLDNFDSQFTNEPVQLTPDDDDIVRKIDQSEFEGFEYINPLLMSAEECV

[4] = biological target: T1, Protein kinase C iota type (Homo sapiens); conditions: at 10 µM
[5] = biological target: T2, Serine/threonine-protein kinase D1 (Homo sapiens) (UniProt Q15139); conditions: at 1 µM
T2 sequence (whole entry): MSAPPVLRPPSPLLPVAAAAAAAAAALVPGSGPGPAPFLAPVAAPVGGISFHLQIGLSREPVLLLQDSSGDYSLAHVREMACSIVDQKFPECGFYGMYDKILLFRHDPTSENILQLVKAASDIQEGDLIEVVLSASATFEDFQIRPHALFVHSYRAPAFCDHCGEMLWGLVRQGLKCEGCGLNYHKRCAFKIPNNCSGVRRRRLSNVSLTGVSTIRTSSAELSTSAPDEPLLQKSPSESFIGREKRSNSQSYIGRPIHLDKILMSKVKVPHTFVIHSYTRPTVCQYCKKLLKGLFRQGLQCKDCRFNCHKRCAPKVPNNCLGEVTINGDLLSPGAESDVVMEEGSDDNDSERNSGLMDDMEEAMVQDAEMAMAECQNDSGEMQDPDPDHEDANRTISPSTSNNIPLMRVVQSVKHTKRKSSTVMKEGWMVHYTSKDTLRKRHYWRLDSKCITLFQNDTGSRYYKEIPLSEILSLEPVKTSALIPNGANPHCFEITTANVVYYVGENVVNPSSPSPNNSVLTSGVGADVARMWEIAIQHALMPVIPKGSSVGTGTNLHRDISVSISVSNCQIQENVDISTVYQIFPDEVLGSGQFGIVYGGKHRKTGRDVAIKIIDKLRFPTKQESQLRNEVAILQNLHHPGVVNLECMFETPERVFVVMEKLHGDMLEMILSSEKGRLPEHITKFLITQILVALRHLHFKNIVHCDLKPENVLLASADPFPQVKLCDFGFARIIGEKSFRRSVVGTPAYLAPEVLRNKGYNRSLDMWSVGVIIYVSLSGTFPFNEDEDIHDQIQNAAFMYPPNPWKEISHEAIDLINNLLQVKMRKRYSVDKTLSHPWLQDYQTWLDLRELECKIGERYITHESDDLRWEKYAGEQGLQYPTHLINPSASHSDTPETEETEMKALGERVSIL

[6] = biological target: T3, Serine/threonine-protein kinase D2 (Homo sapiens) (UniProt Q9BZL6); conditions: at 1 µM
T3 sequence (whole entry): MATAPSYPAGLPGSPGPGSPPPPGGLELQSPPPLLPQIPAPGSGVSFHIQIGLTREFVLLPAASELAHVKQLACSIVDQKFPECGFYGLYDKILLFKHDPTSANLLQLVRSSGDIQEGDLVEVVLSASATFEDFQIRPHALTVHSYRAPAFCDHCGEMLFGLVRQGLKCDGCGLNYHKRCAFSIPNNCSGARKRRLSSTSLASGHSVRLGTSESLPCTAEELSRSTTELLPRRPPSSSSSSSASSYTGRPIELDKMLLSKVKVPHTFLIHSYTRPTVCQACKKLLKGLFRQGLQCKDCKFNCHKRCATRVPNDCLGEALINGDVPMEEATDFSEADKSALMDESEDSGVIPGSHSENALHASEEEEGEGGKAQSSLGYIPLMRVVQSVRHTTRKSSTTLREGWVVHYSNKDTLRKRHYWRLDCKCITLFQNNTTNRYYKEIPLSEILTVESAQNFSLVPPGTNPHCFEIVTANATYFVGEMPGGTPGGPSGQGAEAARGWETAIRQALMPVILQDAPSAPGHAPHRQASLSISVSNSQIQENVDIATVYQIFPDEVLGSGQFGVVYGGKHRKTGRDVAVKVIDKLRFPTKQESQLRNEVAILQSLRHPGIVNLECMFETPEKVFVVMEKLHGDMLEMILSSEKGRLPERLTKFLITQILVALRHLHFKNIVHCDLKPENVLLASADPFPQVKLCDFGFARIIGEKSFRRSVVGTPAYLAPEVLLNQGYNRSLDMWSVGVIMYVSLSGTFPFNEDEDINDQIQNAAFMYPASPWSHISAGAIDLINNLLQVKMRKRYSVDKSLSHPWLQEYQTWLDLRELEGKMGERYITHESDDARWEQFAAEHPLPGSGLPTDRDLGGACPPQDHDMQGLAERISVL

[7] = biological target: T3, Serine/threonine-protein kinase D2 (Homo sapiens); conditions: at 10 µM
[8] = biological target: T4, cGMP-dependent protein kinase 1 (Homo sapiens) (UniProt Q13976); conditions: at 1 µM
T4 sequence (whole entry): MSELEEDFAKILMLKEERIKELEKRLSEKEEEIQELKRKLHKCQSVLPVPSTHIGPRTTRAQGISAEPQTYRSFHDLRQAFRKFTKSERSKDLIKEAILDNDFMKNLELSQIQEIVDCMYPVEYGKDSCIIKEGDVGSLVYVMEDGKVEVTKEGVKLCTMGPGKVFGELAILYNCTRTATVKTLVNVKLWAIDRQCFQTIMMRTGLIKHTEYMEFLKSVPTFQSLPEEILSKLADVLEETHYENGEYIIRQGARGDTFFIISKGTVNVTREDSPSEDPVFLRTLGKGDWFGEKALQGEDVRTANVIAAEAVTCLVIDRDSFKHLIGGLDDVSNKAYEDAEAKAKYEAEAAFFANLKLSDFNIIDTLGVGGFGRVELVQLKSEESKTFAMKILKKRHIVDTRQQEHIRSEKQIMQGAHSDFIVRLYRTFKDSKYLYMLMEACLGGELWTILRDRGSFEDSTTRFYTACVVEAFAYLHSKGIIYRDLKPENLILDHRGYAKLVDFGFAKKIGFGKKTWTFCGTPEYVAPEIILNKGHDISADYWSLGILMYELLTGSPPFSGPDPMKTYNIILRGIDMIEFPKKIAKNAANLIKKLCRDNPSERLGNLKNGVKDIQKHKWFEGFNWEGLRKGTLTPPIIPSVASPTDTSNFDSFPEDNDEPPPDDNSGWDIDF

[9] = biological target: T4, cGMP-dependent protein kinase 1 (Homo sapiens); conditions: at 10 µM
[10] = biological target: T5, MAP kinase-activated protein kinase 5 (Homo sapiens) (UniProt Q8IW41); conditions: at 1 µM
T5 sequence (whole entry): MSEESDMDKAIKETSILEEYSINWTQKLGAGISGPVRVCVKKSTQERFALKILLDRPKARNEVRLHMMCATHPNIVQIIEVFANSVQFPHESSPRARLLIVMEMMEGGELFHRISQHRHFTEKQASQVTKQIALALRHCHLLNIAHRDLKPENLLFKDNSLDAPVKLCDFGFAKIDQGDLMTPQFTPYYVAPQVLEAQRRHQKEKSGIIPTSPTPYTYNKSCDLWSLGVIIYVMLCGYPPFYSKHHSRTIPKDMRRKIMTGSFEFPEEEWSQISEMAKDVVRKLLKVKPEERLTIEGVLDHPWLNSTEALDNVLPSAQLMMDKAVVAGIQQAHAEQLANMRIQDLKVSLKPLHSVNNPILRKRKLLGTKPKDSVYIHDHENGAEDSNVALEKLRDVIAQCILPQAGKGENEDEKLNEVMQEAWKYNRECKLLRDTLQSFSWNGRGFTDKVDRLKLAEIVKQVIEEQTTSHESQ

[11] = biological target: T5, MAP kinase-activated protein kinase 5 (Homo sapiens); conditions: at 10 µM
[12] = biological target: Serine/threonine-protein kinase N2 (Homo sapiens) (UniProt Q16513); conditions: at 10 µM
Sequence of Serine/threonine-protein kinase N2 (Homo sapiens) (Q16513 whole entry, looked up): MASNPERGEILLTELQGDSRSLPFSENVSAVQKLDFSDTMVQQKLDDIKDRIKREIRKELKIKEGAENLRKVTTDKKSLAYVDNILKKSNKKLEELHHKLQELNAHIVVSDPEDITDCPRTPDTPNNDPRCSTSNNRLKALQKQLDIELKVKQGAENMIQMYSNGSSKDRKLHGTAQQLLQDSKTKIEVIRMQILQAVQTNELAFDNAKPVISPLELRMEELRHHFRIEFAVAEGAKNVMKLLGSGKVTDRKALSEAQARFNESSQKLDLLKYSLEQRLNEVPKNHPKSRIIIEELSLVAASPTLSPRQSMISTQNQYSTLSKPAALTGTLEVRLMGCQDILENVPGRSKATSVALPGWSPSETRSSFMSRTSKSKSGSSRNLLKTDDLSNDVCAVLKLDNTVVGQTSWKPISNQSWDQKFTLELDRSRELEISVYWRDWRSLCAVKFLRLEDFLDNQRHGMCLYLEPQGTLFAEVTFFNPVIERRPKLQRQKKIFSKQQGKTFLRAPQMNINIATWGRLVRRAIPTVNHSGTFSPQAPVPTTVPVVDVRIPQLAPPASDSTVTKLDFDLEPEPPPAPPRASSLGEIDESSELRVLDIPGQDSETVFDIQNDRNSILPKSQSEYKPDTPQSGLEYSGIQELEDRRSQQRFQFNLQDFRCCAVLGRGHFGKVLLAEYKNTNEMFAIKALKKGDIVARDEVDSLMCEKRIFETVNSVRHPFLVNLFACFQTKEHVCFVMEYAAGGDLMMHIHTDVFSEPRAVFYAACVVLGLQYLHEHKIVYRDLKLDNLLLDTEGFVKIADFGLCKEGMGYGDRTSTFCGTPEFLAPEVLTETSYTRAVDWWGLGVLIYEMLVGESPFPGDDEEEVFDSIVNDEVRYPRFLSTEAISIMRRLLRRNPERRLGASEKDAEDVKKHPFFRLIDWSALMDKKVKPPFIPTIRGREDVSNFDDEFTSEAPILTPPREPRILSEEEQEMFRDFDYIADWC

[13] = biological target: Tyrosine-protein kinase FRK (Homo sapiens) (UniProt P42685); conditions: at 1 µM
Sequence of Tyrosine-protein kinase FRK (Homo sapiens) (P42685 whole entry): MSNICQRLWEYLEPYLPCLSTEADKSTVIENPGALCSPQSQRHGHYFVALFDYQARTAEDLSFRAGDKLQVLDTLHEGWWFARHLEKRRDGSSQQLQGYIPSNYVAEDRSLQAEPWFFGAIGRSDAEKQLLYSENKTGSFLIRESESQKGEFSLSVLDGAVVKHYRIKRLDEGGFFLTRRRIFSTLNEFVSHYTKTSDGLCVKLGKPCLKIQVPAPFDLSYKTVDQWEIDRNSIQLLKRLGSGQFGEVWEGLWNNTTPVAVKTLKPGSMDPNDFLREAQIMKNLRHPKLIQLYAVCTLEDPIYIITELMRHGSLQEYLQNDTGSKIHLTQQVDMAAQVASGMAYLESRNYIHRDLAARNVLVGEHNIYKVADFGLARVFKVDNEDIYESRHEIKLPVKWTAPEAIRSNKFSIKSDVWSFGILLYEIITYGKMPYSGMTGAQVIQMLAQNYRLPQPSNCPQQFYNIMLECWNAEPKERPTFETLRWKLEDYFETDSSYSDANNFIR

[14] = biological target: Tyrosine-protein kinase FRK (Homo sapiens) (UniProt P42685); conditions: at 10 µM
[15] = biological target: Protein kinase C theta type (Homo sapiens) (UniProt Q04759); conditions: at 1 µM
Sequence of Protein kinase C theta type (Homo sapiens) (Q04759 whole entry, looked up): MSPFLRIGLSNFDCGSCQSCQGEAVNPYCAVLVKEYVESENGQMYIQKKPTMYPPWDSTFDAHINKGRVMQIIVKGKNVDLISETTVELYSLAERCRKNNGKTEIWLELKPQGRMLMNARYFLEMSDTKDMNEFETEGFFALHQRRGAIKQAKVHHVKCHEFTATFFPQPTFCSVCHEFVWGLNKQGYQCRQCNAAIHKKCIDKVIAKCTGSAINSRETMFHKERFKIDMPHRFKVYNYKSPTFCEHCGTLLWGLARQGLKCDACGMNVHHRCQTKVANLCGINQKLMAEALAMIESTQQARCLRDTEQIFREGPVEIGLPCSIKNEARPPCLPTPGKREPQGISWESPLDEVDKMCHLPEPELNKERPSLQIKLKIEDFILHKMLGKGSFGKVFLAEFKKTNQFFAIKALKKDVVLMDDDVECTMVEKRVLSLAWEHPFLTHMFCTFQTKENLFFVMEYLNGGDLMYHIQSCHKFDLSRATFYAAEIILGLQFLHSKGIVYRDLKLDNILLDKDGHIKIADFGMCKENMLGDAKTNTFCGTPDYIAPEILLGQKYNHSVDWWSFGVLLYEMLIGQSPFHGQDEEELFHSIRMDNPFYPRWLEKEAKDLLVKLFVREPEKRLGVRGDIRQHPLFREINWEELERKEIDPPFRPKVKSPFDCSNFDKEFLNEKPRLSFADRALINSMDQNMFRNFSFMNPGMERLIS

[16] = biological target: Protein kinase C theta type (Homo sapiens) (UniProt Q04759); conditions: at 10 µM
[17] = biological target: T4, cGMP-dependent protein kinase 1 (Homo sapiens); conditions: at 1 µM; remark: listed apart in the source
[18] = biological target: T4, cGMP-dependent protein kinase 1 (Homo sapiens); conditions: at 10 µM; remark: listed apart in the source
[19] = biological target: Serine/threonine-protein kinase N2 (Homo sapiens) (UniProt Q16513); conditions: at 1 µM
[20] = biological target: T2, Serine/threonine-protein kinase D1 (Homo sapiens); conditions: at 10 µM

Sequence of Protein kinase C eta type (Homo sapiens) (P24723 whole entry): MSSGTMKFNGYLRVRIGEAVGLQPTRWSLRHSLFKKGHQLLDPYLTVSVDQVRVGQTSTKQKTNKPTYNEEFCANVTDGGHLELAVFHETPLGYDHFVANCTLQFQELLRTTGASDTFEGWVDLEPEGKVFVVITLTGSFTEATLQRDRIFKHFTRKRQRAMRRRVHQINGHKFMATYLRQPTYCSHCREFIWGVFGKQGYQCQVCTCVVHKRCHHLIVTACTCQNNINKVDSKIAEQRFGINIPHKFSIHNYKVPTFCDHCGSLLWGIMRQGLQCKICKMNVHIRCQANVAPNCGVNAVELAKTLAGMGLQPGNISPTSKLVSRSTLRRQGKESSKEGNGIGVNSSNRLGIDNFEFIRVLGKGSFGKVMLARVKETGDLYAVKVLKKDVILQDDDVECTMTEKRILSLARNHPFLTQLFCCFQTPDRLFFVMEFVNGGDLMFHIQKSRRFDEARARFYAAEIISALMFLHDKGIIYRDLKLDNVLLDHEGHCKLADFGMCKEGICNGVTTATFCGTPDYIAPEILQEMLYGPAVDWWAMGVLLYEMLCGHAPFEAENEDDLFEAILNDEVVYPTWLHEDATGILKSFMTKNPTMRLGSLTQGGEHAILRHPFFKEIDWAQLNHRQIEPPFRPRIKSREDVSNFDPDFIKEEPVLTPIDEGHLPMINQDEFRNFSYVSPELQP

SMILES | residual activity [1] [%] | residual activity [2] [%] | residual activity [3] | residual activity [4] [%] | residual activity [5] [%] | residual activity [6] [%] | residual activity [7] [%] | residual activity [8] [%] | residual activity [9] [%] | residual activity [10] [%] | residual activity [11] [%] | residual activity [12] [%] | residual activity [13] [%] | residual activity [14] [%] | residual activity [15] [%] | residual activity [16] [%] | residual activity [17] [%] | residual activity [18] [%] | residual activity [19] [%] | residual activity [20] [%]
O=C(c1ccccc1)c1ccc(N2CCOCC2)cc1O | 116 | 83 | 78% (inactive) | 73 | 95 | 96 | 100 | 93 | 80 | 99 | 74 | 129 | 89 | 96 | – | – | – | – | – | –
COc1cc2nccc(Oc3ccc(NC(=O)Nc4cc(C)on4)c(Cl)c3)c2cc1OC | 96 | 79 | – | – | – | – | – | 105 | – | 99 | 70 | 108 | 2 | -3 | 100 | 98 | 101 | 97 | 97 | –
O=C1NC(=O)C(c2c[nH]c3ccccc23)=C1c1c[nH]c2ccccc12 | 68 | 17 | 116% (inactive) | 79 | – | – | – | 83 | 28 | 98 | 48 | 37 | 80 | 41 | 5 | 2 | – | 43 | 81 | 71
Cn1sc(=O)n(Cc2ccccc2)c1=O | 79 | 17 | 87% (inactive) | 19 | 90 | 99 | 93 | – | – | – | – | 84 | 88 | 92 | 89 | 85 | – | – | 91 | 64
O=c1cc(N2CCNCC2)oc2c(-c3ccccc3)cccc12 | 99 | 82 | 93% (inactive) | 71 | 96 | 102 | – | 84 | 81 | 93 | 99 | 101 | – | 104 | 102 | 94 | – | – | 105 | 90
COc1cc2c(cc1OC)-c1n[nH]c(Nc3cccc(F)c3)c1C2 | 102 | 70 | – | – | 78 | 107 | 104 | – | – | 47 | 65 | – | – | – | – | 81 | – | – | – | –
O=S(=O)(NCCNC/C=C/c1ccc(Br)cc1)c1cccc2cnccc12 | 66 | 15 | – | – | – | – | – | 4 | 4 | – | – | 4 | – | – | 61 | 17 | 4 | 4 | 26 | 20
N#Cc1c(NC(=O)c2cccc3ccccc23)sc2c1CCCC2 | 91 | 92 | – | – | 92 | – | 93 | 96 | 87 | 87 | 93 | – | 88 | 100 | – | – | – | – | – | 83
O=C1C(Cl)=C(N2C(=O)CCC2=O)C(=O)c2ccccc21 | 68 | 24 | 118% (inactive) | 55 | 72 | 99 | 100 | 101 | 88 | – | 98 | 79 | 88 | 96 | 92 | 85 | 95 | 96 | 86 | 76
O=C1NC(=O)C(c2cn(CCCn3ccnc3)c3ccccc23)=C1Nc1ccccc1 | 15 | 2 | – | – | – | – | – | – | – | – | 59 | 11 | – | – | 3 | 2 | – | – | 26 | –
CC(C)(C)n1nc(Cc2cccc3ccccc23)c2c(N)ncnc21 | 77 | 86 | 115% (inactive) | 82 | 22 | 80 | 24 | 86 | 95 | 75 | 33 | – | 26 | 0 | 98 | 92 | 109 | 97 | – | –
COc1ccc2c(c1)c(C1=C(c3c[nH]c4ccccc34)C(=O)NC1=O)cn2CCCN(C)C | 10 | 2 | – | 62 | 108 | 98 | 102 | 64 | 22 | – | – | 25 | 97 | – | 3 | 1 | – | 28 | 68 | 58
CCCCc1c(-c2ccc(O)cc2)[nH]c2nccnc12 | 96 | 77 | – | 83 | 83 | – | – | – | – | – | – | 85 | 59 | 25 | – | – | – | – | 87 | 59
Nc1ncnc2[nH]nc(Nc3ccc(F)cc3)c12 | 110 | 104 | 113% (inactive) | 109 | 81 | 106 | – | 95 | 79 | 109 | 91 | 80 | – | 38 | 107 | 92 | 100 | 79 | 107 | 64
